Legend:
Experiment in all cases: log2 ratio of Biotin-Ahx-Ub-VS probe labelling (fragment/DMSO); higher = less target engagement (more negative = stronger competition), active = hit call of the paper (q ≤ 0.05, log2 ratio ≤ -1)
Conditions in all cases: compound concentration: 200 uM; treatment time: 3 h
ALG13 = molecular target: T1, ALG13 (UniProt Q9NP73)
T1 sequence (whole entry): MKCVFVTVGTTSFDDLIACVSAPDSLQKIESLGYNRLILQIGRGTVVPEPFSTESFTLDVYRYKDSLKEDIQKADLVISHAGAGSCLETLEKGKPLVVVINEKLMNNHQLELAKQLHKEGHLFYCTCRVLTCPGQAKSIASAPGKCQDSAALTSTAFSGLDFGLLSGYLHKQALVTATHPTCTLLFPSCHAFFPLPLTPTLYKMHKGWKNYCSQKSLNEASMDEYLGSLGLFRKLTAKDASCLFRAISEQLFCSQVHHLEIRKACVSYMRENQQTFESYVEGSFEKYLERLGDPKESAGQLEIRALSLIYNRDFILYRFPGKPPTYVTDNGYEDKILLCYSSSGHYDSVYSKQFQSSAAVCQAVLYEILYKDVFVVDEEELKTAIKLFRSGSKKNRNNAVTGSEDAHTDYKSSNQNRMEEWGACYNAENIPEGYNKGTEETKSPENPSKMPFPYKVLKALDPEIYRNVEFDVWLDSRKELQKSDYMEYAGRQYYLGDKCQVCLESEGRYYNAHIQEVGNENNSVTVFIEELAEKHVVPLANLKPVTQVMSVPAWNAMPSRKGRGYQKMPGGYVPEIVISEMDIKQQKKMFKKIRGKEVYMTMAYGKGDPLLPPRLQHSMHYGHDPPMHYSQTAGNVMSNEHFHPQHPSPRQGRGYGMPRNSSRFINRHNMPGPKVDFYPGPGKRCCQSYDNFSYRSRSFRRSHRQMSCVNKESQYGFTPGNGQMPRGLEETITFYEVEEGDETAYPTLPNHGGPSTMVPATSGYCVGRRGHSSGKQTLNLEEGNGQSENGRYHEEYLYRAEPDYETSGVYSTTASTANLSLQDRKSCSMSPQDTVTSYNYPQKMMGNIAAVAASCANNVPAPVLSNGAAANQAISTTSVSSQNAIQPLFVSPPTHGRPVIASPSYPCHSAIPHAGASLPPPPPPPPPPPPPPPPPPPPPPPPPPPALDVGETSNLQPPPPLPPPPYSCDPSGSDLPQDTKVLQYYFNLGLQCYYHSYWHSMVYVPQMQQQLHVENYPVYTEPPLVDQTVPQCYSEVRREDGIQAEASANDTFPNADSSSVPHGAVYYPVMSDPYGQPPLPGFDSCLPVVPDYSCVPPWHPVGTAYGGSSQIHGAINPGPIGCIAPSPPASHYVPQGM
Method in brief: (§1)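 Lysate from HEK293T cells, 495 µg per sample in Tris/CHAPS/IGEPAL buffer with protease inhibitors, was treated for 3 h in triplicate with fragment at 200 µM or vehicle. Biotin-Ahx-Ub-VS was next added at 0.5 µM final for 1 h. The labelled DUBs were enriched with NeutrAvidin, digested with LysC and trypsin, and run by diaPASEF LC-MS/MS, with values given as average log2 fragment/vehicle ratios by unpaired t-test on global-median-normalised Spectronaut quantities of proteins with ≥2 unique peptides.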

ATXN3 = ATXN3 (UniProt P54252)
Sequence of ATXN3 (P54252 whole entry): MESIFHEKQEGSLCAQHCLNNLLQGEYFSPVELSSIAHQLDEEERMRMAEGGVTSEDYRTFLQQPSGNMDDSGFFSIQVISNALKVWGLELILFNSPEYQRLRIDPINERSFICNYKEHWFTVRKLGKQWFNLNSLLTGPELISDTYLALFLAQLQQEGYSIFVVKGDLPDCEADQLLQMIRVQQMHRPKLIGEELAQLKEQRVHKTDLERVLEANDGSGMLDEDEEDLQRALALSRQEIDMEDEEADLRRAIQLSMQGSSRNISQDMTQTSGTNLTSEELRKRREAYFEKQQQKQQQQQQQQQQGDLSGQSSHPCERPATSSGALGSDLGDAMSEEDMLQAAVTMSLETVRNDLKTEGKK
Method in brief: as §1

BAP1 = molecular target: T2, BAP1 (UniProt Q92560)
T2 sequence (whole entry): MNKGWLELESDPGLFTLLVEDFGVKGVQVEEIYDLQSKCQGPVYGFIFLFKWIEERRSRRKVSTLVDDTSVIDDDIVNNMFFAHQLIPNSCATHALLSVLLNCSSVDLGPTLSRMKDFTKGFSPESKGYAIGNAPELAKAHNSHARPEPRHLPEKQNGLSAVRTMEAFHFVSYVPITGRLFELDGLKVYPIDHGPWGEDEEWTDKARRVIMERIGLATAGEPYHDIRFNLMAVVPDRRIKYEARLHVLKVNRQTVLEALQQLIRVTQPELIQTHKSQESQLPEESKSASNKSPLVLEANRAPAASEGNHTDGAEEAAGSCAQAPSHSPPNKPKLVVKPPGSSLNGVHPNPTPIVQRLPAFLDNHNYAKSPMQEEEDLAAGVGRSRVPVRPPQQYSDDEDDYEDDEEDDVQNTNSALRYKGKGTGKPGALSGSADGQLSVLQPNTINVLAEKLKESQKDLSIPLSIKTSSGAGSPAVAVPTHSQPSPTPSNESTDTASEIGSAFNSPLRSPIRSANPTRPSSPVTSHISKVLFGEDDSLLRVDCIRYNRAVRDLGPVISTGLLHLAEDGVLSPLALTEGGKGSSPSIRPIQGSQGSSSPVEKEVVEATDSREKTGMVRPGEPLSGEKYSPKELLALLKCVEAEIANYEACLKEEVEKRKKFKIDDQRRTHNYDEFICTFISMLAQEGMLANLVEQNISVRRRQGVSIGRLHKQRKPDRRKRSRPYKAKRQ
Method in brief: as §1

EIF3F = EIF3F (UniProt O00303)
Sequence of EIF3F (O00303 whole entry): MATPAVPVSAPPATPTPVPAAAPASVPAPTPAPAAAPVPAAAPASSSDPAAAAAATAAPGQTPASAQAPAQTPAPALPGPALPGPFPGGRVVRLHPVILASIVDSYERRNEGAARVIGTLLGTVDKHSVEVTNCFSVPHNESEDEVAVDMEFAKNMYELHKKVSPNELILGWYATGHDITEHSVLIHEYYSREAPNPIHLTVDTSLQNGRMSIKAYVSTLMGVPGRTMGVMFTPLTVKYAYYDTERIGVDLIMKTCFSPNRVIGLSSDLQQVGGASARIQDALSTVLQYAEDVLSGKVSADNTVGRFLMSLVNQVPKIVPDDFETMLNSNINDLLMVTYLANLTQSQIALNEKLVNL
Method in brief: as §1

EIF3H = EIF3H (UniProt O15372)
Sequence of EIF3H (O15372 whole entry): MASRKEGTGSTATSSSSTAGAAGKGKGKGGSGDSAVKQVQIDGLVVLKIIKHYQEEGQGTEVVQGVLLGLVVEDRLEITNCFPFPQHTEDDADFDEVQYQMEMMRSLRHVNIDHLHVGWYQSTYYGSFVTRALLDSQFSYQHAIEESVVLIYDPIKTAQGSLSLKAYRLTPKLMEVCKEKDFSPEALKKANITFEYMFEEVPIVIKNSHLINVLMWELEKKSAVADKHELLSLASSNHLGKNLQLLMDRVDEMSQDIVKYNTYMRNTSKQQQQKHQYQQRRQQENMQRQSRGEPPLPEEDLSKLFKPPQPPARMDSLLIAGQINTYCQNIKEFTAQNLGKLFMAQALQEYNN
Method in brief: as §1

FAM105A = molecular target: T3, FAM105A (UniProt Q9NUU6)
T3 sequence (whole entry): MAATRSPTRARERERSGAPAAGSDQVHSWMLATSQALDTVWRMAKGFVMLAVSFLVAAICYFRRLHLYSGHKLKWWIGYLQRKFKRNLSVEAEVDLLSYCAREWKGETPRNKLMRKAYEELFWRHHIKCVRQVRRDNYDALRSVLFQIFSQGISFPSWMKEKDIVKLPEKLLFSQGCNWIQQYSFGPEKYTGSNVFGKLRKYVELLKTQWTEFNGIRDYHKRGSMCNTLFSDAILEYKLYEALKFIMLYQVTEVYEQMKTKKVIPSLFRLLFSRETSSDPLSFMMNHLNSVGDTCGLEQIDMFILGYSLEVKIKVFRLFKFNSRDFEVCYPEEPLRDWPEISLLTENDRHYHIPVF
Method in brief: as §1

OTUB1 = OTUB1 (UniProt Q96FW1)
Sequence of OTUB1 (Q96FW1 whole entry): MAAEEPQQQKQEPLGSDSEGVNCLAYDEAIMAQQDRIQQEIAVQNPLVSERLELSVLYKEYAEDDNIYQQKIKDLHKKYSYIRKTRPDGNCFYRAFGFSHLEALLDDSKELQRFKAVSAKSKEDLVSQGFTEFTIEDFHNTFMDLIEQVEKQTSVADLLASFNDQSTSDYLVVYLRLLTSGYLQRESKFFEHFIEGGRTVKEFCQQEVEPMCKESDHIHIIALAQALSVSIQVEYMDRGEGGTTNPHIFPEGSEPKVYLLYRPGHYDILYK
Method in brief: as §1

OTUD4 = molecular target: T4, OTUD4 (UniProt Q01804)
T4 sequence (whole entry): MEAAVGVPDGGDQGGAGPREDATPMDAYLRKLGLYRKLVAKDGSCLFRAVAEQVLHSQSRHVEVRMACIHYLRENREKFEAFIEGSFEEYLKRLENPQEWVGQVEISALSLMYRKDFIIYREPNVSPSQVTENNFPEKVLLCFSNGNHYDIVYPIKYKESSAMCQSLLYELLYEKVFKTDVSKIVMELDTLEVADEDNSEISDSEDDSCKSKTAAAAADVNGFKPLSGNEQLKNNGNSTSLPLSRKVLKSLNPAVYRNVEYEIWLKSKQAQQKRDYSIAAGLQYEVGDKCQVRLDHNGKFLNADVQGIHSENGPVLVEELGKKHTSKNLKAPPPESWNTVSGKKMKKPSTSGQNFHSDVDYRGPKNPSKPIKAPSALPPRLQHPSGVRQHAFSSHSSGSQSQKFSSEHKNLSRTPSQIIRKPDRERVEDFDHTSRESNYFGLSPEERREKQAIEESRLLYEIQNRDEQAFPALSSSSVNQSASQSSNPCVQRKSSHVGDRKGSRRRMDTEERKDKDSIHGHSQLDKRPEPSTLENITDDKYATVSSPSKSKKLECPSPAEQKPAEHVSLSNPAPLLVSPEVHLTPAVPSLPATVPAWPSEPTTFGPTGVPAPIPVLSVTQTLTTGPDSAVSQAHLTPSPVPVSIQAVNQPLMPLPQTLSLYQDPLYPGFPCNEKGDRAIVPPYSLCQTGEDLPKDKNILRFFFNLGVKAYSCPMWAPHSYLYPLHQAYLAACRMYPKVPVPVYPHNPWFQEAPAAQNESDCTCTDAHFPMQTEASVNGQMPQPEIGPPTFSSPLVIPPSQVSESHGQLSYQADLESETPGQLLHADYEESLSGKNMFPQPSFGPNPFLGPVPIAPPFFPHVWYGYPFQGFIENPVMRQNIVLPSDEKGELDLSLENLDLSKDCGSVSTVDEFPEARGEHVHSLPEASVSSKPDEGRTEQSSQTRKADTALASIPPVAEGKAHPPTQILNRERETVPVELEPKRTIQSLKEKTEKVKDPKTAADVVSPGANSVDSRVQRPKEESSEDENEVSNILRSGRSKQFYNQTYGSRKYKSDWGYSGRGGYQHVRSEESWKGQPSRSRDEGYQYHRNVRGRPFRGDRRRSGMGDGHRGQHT
Method in brief: as §1

OTUD5 = molecular target: T5, OTUD5 (UniProt Q96G74)
T5 sequence (whole entry): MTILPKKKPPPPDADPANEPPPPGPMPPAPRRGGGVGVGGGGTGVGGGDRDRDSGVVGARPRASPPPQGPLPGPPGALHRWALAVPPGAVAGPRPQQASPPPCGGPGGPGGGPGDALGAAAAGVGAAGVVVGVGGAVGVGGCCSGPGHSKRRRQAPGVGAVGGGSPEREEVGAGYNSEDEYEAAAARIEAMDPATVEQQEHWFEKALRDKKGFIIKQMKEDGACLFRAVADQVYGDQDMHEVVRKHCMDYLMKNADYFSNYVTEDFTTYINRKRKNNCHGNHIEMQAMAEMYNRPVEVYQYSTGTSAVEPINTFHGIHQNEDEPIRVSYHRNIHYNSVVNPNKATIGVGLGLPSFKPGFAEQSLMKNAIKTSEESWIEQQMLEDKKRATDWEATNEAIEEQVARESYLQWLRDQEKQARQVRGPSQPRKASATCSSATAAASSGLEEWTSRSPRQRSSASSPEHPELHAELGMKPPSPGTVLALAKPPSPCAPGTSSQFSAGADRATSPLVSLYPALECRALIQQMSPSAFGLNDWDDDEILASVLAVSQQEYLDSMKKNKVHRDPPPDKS
Method in brief: as §1

Measured: log2 ratio of Biotin-Ahx-Ub-VS probe labelling

O=C(CCl)NCc1ccc2c(c1)OCO2
inactive: ALG13 0.0126 | ATXN3 0.173 | EIF3F -0.126 | EIF3H -0.0114 | FAM105A -0.111 | OTUB1 -0.278 | OTUD4 -0.266 | OTUD5 0.0579
active: BAP1 -3.05

From the supplement of paper PMC11732987, “Enantioselective OTUD7B fragment discovery through chemoproteomics screening and high-throughput optimisation” (Communications Chemistry, 2025)
